Laboratory results: PubChem BioAssay (NCI)
This is part of a sample that, as a whole, favours compounds with a hit. Of some 79,000 tested, about 15% had one in any assay. The source made the active and inactive calls. Rule as the data show it: active = growth inhibition above about 70%; inactive = the rest.

Key:
[1] = NCI Yeast Anticancer Drug Screen. Data for the mec2-1 strain (AID 157); details: S. cerevisiae mec2-1 strain, active compounds read high
Outline: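 Test agents were screened against the mec2-1 yeast strain, with defined DNA repair or cell cycle alteration. Growth was scored as inhibition against vehicle-only controls.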

[2] = NCI Yeast Anticancer Drug Screen. Data for the sgs1 mgt1 strain (AID 161);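 also: 0% = growth of cultures given vehicle only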; details: S. cerevisiae sgs1 mgt1 strain, active compounds read high
Outline: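 Inhibition of yeast growth, normalised to vehicle-treated controls, is reported for a strain bearing genetic alterations in DNA damage repair.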

[3] = NCI Yeast Anticancer Drug Screen. Data for the CLN2oe strain (AID 163);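 also: 0% = growth of vehicle-only control cultures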; details: S. cerevisiae CLN2oe strain, active compounds read high
Outline: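 Here, growth inhibition in a cell-cycle-altered yeast strain after compound exposure was quantified against vehicle control growth.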

[4] = NCI Yeast Anticancer Drug Screen. Data for the cln2 rad14 strain (AID 165);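 also: 0% = growth equal to vehicle treated cultures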; details: S. cerevisiae cln2 rad14 strain, active compounds read high
Outline: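 Growth of compound-exposed yeast (cln2 rad14 genotype) measured and expressed as inhibition relative to vehicle.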

[5] = NCI Yeast Anticancer Drug Screen. Data for the bub3 strain (AID 167); details: S. cerevisiae bub3 mutant strain, active compounds read high
Outline: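 Compounds were applied to a genetically altered yeast strain carrying a cell-cycle control defect. Growth inhibition was scored against vehicle-treated controls.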

[6] = NCI Yeast Anticancer Drug Screen. Data for the wt2 strain (AID 169);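 also: 0% = growth of vehicle-treated yeast cultures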; details: S. cerevisiae wt2 strain growth inhibition, active compounds read high
Outline: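 Genetically defined yeast strains from a DNA-repair/cell-cycle panel were used. Compound-exposed yeast growth was measured, and the inhibition was calculated relative to vehicle treatment.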

[7] = NCI Yeast Anticancer Drug Screen. Data for the mlh1 strain (AID 171);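 also: 0% = growth of vehicle-treated control cultures of the same strain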; details: S. cerevisiae mlh1 strain growth inhibition, active compounds read high
Outline: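 Here the genetically defined yeast mutant is grown with each compound, and the extent to which its growth falls below that of vehicle-exposed cells is reported.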

[8] = NCI Yeast Anticancer Drug Screen. Data for the sgs1 strain (AID 173);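 also: 0% = growth of vehicle-only control cultures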; details: S. cerevisiae sgs1 mutant, active compounds read high
Outline: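 Relative growth inhibition, referenced to vehicle, was determined in a yeast strain with a defined alteration affecting DNA damage repair or cell cycle control after compound exposure.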

[9] = NCI Yeast Anticancer Drug Screen. Data for the mlh1 rad18 strain (AID 175); details: S. cerevisiae mlh1 rad18 strain growth inhibition, active compounds read high
Outline: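 In this whole-cell yeast screen, a strain with altered DNA damage repair is challenged with compound, and its growth is measured against matched vehicle-treated controls.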

[10] = NCI Yeast Anticancer Drug Screen. Data for the rad18 strain (AID 177); details: S. cerevisiae rad18 mutant growth inhibition, active compounds read high
Outline: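 Screen uses a yeast strain with a defined lesion in DNA damage repair; compound effect is read as loss of growth compared to untreated vehicle cultures.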

[11] = NCI Yeast Anticancer Drug Screen. Data for the rad52 strain (AID 147);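 also: 0% = growth of vehicle-treated control cultures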; details: S. cerevisiae rad52 mutant growth inhibition, active compounds read high
Outline: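 Measured: yeast growth inhibition. System: strain with a defined DNA damage repair alteration. Reference: vehicle-treated control cultures.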

[12] = NCI Yeast Anticancer Drug Screen. Data for the wt1 strain (AID 149);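 also: 0% = growth of vehicle-treated wt1 cultures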; details: S. cerevisiae wt1 strain (SPY 50644) growth inhibition, active compounds read high
Outline: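 Yeast wt1 strain exposed to compounds; growth inhibition measured relative to vehicle-treated controls.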

[13] = NCI Yeast Anticancer Drug Screen. Data for the rad50EPP+ strain (AID 151);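 also: 0% = growth of vehicle-treated control cultures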; details: S. cerevisiae rad50 mutant strain, active compounds read high
Outline: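 One strain with a rad50 alteration (rad50EPP+) was compound-treated, its growth then compared to that of vehicle controls.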

[14] = NCI Yeast Anticancer Drug Screen. Data for the rad50 strain (AID 155);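 also: 0% = growth of vehicle-only cultures of the same strain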; details: S. cerevisiae rad50 strain growth inhibition, active compounds read high
Outline: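 Yeast carrying a defined DNA repair defect were exposed to test compounds, and growth was compared with vehicle-treated controls to give percent inhibition.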

[15] = NCI Yeast Anticancer Drug Screen. Data for the rad14 strain (AID 159);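 also: 0% = growth of vehicle-treated control cultures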; details: S. cerevisiae rad14 strain growth inhibition, active compounds read high
Outline: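 Yeast cells carrying a defined DNA-repair defect were exposed to compounds, and growth inhibition was calculated relative to vehicle-treated control cultures.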

[16] = at 5.0 µM (retest, dose inferred, filed as 0.5)
[17] = at 50.0 µM (retest, dose inferred, filed as 5.0)

Measured: growth inhibition

CC(C)(CN1CCCCC1)C(=O)CC(SCCS(=O)(=O)O)c1ccc(Br)cc1 (stereo unspecified)
active: [5]; at 50.0 µM 74.7%
inactive: [1]; [16] -7% | [1]; at 11.0 µM 14% | [1]; at 33.0 µM 18% | [1]; [17] 11% | [1]; at 50.0 µM 52.9% | [1]; at 100.0 µM 36% | [2]; [16] 5% | [2]; [17] 4% | [2]; at 50.0 µM 68.5% | [3]; at 1.2 µM 2% | [3]; at 3.7 µM 4% | [3]; at 11.0 µM 13% | [3]; at 33.0 µM 25% | [3]; at 100.0 µM 33% | [4]; [16] 13% | [4]; [17] 26% | [4]; at 50.0 µM 56.7% | [5]; at 1.2 µM 1% | [5]; at 3.7 µM 6% | [5]; [16] -4% | [5]; at 11.0 µM 17% | [5]; at 33.0 µM 29% | [5]; [17] 56% | [5]; at 100.0 µM 61% | [6]; at 1.2 µM 1% | [6]; at 3.7 µM 3% | [6]; at 11.0 µM 11% | [6]; at 33.0 µM 24% | [6]; at 100.0 µM 46% | [7]; at 1.2 µM 3% | [7]; at 3.7 µM 6% | [7]; at 11.0 µM 17% | [7]; at 33.0 µM 26% | [7]; at 100.0 µM 52% | [8]; at 1.2 µM 2% | [8]; at 3.7 µM 11% | [8]; at 11.0 µM 28% | [8]; at 33.0 µM 42% | [8]; at 100.0 µM 62% | [9]; [16] 3% | [9]; [17] 21% | [9]; at 50.0 µM 65.2% | [10]; at 1.2 µM 2% | [10]; at 3.7 µM 15% | [10]; at 11.0 µM 29% | [10]; at 33.0 µM 25% | [10]; at 100.0 µM 55%

COc1cc(/C=C2\CCc3ccccc3C2=O)cc(OC)c1OC
inactive: [11]; at 1.2 µM 3% | [11]; at 3.7 µM -3% | [11]; at 11.0 µM 3% | [11]; at 33.0 µM 18% | [12]; at 1.2 µM 9% | [12]; at 3.7 µM 3% | [12]; at 11.0 µM -2% | [12]; at 33.0 µM 11% | [13]; at 1.2 µM 1% | [13]; at 3.7 µM 2% | [13]; at 11.0 µM 17% | [13]; at 33.0 µM 30% | [13]; at 100.0 µM 40% | [14]; at 1.2 µM 6% | [14]; at 3.7 µM -3% | [14]; [16] 15% | [14]; at 11.0 µM -17% | [14]; at 33.0 µM 26% | [14]; [17] 6% | [14]; at 50.0 µM 44.1% | [1]; at 1.2 µM -17% | [1]; at 3.7 µM 10% | [1]; [16] -11% | [1]; at 11.0 µM 1% | [1]; at 33.0 µM 22% | [1]; [17] 14% | [1]; at 50.0 µM 25.6% | [15]; at 1.2 µM -10% | [15]; at 3.7 µM -25% | [15]; at 11.0 µM -44% | [15]; at 33.0 µM -28% | [15]; at 100.0 µM 48% | [2]; [16] 5% | [2]; [17] 33% | [2]; at 50.0 µM 56.8% | [3]; at 1.2 µM 13% | [3]; at 3.7 µM -2% | [3]; at 11.0 µM 2% | [3]; at 33.0 µM 15% | [4]; [16] 2% | [4]; [17] 24% | [4]; at 50.0 µM 39.8% | [5]; at 1.2 µM -29% | [5]; at 3.7 µM -13% | [5]; [16] -3% | [5]; at 11.0 µM 32% | [6]; at 1.2 µM 2% | [6]; at 3.7 µM 0% | [6]; at 11.0 µM -10% | [6]; at 33.0 µM 13% | [7]; at 1.2 µM -3% | [7]; at 3.7 µM -7% | [7]; at 11.0 µM -11% | [7]; at 33.0 µM 21% | [8]; at 1.2 µM 16% | [8]; at 3.7 µM 17% | [8]; at 11.0 µM 24% | [8]; at 33.0 µM 61% | [9]; [16] -15% | [9]; [17] 0% | [9]; at 50.0 µM 33.5% | [10]; at 1.2 µM 5% | [10]; at 3.7 µM 8% | [10]; at 11.0 µM 7% | [10]; at 33.0 µM 35%
active: [11]; at 100.0 µM 70% | [12]; at 100.0 µM 76% | [14]; at 100.0 µM 72% | [1]; at 100.0 µM 73% | [3]; at 100.0 µM 74% | [5]; at 33.0 µM 76% | [5]; [17] 86% | [5]; at 50.0 µM 74.3% | [5]; at 100.0 µM 85% | [6]; at 100.0 µM 79% | [7]; at 100.0 µM 75% | [8]; at 100.0 µM 86% | [10]; at 100.0 µM 73%
